# Screen size: about 5,500 compounds; about 2,000 (36%) were called active. Inconclusive results (about 18%) are left out. The list shows a part of the results. A number with no mark means an inactive call. Cut-off read from the data, not from the text of the source: active = normalized growth mostly below about 0.91 (no sharp cut-off); inconclusive = no clear call, values can overlap the other calls; inactive = mostly above about 0.92.
# Assay: chemical genetic growth profiling, strain panel (AID 1159580);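 note: tested at 20 µM; growth read once vehicle control cultures reached saturation at 30 °C; 1 = growth at the plate median or of vehicle wells; lower values mean less growth of the strain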
# Settings: S. cerevisiae deletion strains, growth OD
# [1] = locus YAL040C, strain CLN3, active compounds read low
# [2] = locus YCL061C, strain MRC1 (second series), active compounds read low
# [3] = locus YDR150W, strain NUM1, active compounds read low
# [4] = locus YDR363W, strain ESC2, active compounds read low
# [5] = locus YER002W, strain NOP16, active compounds read low
# [6] = locus YGR229C, strain SMI1, active compounds read low
# [7] = locus YNL175C, strain NOP13, active compounds read low
# [8] = locus YNL197C, strain WHI3, active compounds read low
# [9] = locus YNL224C, strain SQS1, active compounds read low
# [10] = locus YOR083W, strain WHI5 (second series), active compounds read low
# [11] = locus YPL055C, strain LGE1, active compounds read low
Compound,normalized growth [1],normalized growth [2],normalized growth [3],normalized growth [4],normalized growth [5],normalized growth [6],"normalized growth (locus YJR075W, strain HOC1, active compounds read low)","normalized growth (locus YMR263W, strain SAP30, active compounds read low)","normalized growth (locus YNL128W, strain TEP1, active compounds read low)",normalized growth [7],normalized growth [8],normalized growth [9],normalized growth [10],normalized growth [11],"normalized growth (locus YAL013W, strain DEP1, active compounds read low)","normalized growth (locus YGR078C, strain PAC10, active compounds read low)","normalized growth (locus YMR307W, strain GAS1, active compounds read low)","normalized growth (locus YPL241C, strain CIN2, active compounds read low)"
OC(CN1CCC(Cc2ccc(F)cc2)CC1)c1ccc(Cl)cc1 (centres undefined),0.991,0.997,0.999,1.05,1.03,1.07,1.01,0.992,1.01,1,1.01,1,1.05,1.01,,,,
CC(C(O)c1ccc(O)cc1)N1CCC(Cc2ccccc2)CC1 (centres undefined),1.03,0.959,0.872 (active),0.94,1.01,0.785 (active),,,,0.935,1.03,1.03,1.04,0.75 (active),0.932,1.01,0.994,0.944 (active)

# Reference: PubChem BioAssay AID1159580 (chemical genetic matrix, 2015)
